Hit rate of the full screen: of about 39,000 compounds, about 3,300 (8.5%) were called active. What follows is part of a selection rich in actives, with near analogues and random picks from the rest.

The subject of the experiment is HepG2. Briefly: cytotoxicity call (relative viability < 0.9). The conditions noted are these: 10 µM.
For the molecule `C[C@@H]1CCCCO[C@H](CN(C)Cc2ccc3c(c2)OCO3)[C@@H](C)CN([C@@H](C)CO)C(=O)c2cc(NC(=O)Nc3ccccc3)ccc2O1`, the cytotoxicity call is “inactive”.
To `Cc1noc(C)c1S(=O)(=O)Nc1ccc2c(c1)CC(=O)N([C@@H](C)CO)C[C@@H](C)[C@@H](CN(C)Cc1ccncc1)O2` belongs “inactive”; to `CN(C)CCCNC(=O)C[C@H]1CC[C@H]2[C@@H](COc3ccc(NC(=O)c4ccc5c(c4)OCO5)cc3C(=O)N2C)O1`, “inactive”; to `O=C(NC1CC1)c1n[nH]c(=O)c2ccccc12`, “inactive”.
Turning to `C[C@@H]1CCCCO[C@H](CN(C)Cc2ccc(C(F)(F)F)cc2)[C@H](C)CN([C@@H](C)CO)C(=O)c2cc(NC(=O)Nc3ccc(C(F)(F)F)cc3)ccc2O1`, the cytotoxicity call is “active”.
To `C[C@@H]1CN([C@@H](C)CO)C(=O)c2cc(NC(=O)c3ccncc3)ccc2O[C@@H](C)CCCCO[C@@H]1CN(C)Cc1ccccc1` belongs “inactive”; to `C[C@@H]1CN([C@H](C)CO)C(=O)c2cc(NC(=O)Nc3ccccc3)ccc2O[C@H]1CN(C)Cc1ccc(Oc2ccccc2)cc1`, “active”.
The result for `Cc1ccc(S(=O)(=O)Nc2ccc3c(c2)C(=O)N([C@@H](C)CO)C[C@H](C)[C@H](CN(C)C(=O)Nc2c(C)noc2C)OCCCC[C@@H](C)O3)cc1` reads “inactive”; that for `C[C@H](CO)N1C[C@H](C)[C@H](CN(C)S(=O)(=O)c2ccc(F)cc2)OCCCC[C@H](C)Oc2ccc(NC(=O)C3CCCCC3)cc2C1=O`, “inactive”; that for `C[C@@H]1CN([C@@H](C)CO)S(=O)(=O)c2ccc(Br)cc2O[C@H]1CN(C)Cc1ccc(-c2ccccc2)cc1`, “inactive”.
In the case of `C[C@@H]1CN([C@H](C)CO)C(=O)c2cc(NS(=O)(=O)c3cn(C)cn3)ccc2O[C@@H](C)CCCCO[C@H]1CN(C)S(=O)(=O)c1ccc(F)cc1`, the cytotoxicity call was “inactive”.
Consider `C[C@H](CO)N1C[C@H](C)[C@H](CN(C)Cc2ccncc2)Oc2ccc(NC(=O)CCCN(C)C)cc2C1=O`, for which the cytotoxicity call was “inactive”.
To `COc1cccc2c1C(=O)c1c(O)c3c(c(O)c1C2=O)C[C@](O)(C(C)=O)C[C@H]3O[C@H]1C[C@@H](N)[C@@H](O)[C@@H](C)O1` belongs “active”; to `C[C@@H]1CCCCO[C@@H](CN(C)C(=O)Nc2cccc3ccccc23)[C@H](C)CN([C@H](C)CO)C(=O)c2cc(NS(=O)(=O)c3ccccc3)ccc2O1`, “active”; to `C[C@@H]1CN([C@H](C)CO)C(=O)c2cc(NC(=O)CCC(F)(F)F)ccc2O[C@@H](C)CCCCO[C@H]1CN(C)C(=O)Nc1ccc(C(F)(F)F)cc1`, “inactive”.
The result for `C[C@@H]1CCCCO[C@H](CN(C)Cc2ccc(C(F)(F)F)cc2)[C@@H](C)CN([C@H](C)CO)C(=O)c2cc(NS(=O)(=O)c3cn(C)cn3)ccc2O1` reads “inactive”.
To `COc1ccc(S(=O)(=O)N(C)C[C@H]2Oc3ccc(NC(=O)CCCN(C)C)cc3C(=O)N([C@H](C)CO)C[C@@H]2C)cc1` belongs “inactive”; to `Cc1cnc(CNC(=O)[C@H]2C[C@H]3[C@@H](CCN3S(C)(=O)=O)O2)cn1`, “inactive”; to `C[C@H]1CN([C@@H](C)CO)C(=O)c2cccc(NC(=O)C3CC3)c2O[C@H]1CN(C)S(=O)(=O)c1cn(C)cn1`, “inactive”.
Turning to `COCC(=O)Nc1ccc2c(c1)OC[C@H](C)N(Cc1cccc(F)c1)C[C@@H](C)[C@@H](OC)CN(C)C2=O`, the cytotoxicity call is “inactive”.
To `CS(=O)(=O)CCNCc1ccc(-c2ccc3ncnc(Nc4ccc(OCc5cccc(F)c5)c(Cl)c4)c3c2)o1` [listing 2 of 2 here] belongs “active”; to `CO[C@@H]1[C@@H](O[C@@H]2O[C@H](C)[C@@H](O[C@H]3C[C@@](C)(O)[C@@H](O)[C@H](C)O3)[C@H](N(C)C)[C@H]2O)[C@@H](CC=O)C[C@@H](C)[C@@H](O[C@H]2CC[C@H](N(C)C)[C@@H](C)O2)/C=C/C=C/C[C@@H](C)OC(=O)C[C@H]1O`, “inactive”.
To `COCC(=O)N1CC[C@@H]2N(S(C)(=O)=O)CC[C@@]2(C(=O)N2CCOCC2)CC1` belongs “inactive”; to `COc1ccccc1S(=O)(=O)N1C[C@@H](O)COC[C@@H]2O[C@@H](CC(=O)O)CC[C@H]21`, “inactive”.
Regarding `COc1ccc2c3c(n(c2c1)C)[C@H](CO)N(C[C@]13CCN(CC1)C(=O)CN1CCOCC1)C(=O)Nc1ccc(cc1)F`, the cytotoxicity call is “inactive”.
To `COc1cccc(S(=O)(=O)N(C)C[C@H]2Oc3ncc(C#CCN(C)C)cc3C(=O)N([C@H](C)CO)C[C@@H]2C)c1` belongs “inactive”.
As for `CS(=O)(=O)CCNCc1ccc(-c2ccc3ncnc(Nc4ccc(OCc5cccc(F)c5)c(Cl)c4)c3c2)o1` [listing 1 of 2 here], the cytotoxicity call is “active”.
For `C[C@H]1CN([C@@H](C)CO)C(=O)c2cccc(NS(C)(=O)=O)c2O[C@@H]1CN(C)Cc1ccc(C(=O)O)cc1`, the cytotoxicity call is “inactive”.
The result for `O=C(CN1CCOCC1)N[C@@H]1CC[C@H](CCNC(=O)Nc2cc(F)ccc2F)O[C@@H]1CO` reads “inactive”; that for `COc1cccc(CN(C)C[C@@H]2OCc3ccccc3-c3c(n(C)c4ccccc34)C(=O)N([C@H](C)CO)C[C@H]2C)c1`, “inactive”.
Regarding `C[C@H](CO)N1C[C@H](C)[C@H](CN(C)C(=O)Nc2ccc(F)cc2)OCCCC[C@H](C)Oc2ccc(NC(=O)CCCN(C)C)cc2C1=O`, the cytotoxicity call is “inactive”.
For the molecule `Cc1ccc(S(=O)(=O)Nc2ccc3c(c2)C(=O)N([C@@H](C)CO)C[C@H](C)[C@@H](CN(C)S(=O)(=O)c2ccc(Cl)cc2)OCCCC[C@H](C)O3)cc1`, the cytotoxicity call is “active”.
The result for `C[C@@H]1CCCCO[C@H](CN(C)Cc2ccc(Cl)c(Cl)c2)[C@@H](C)CN([C@@H](C)CO)C(=O)c2cc(N(C)C)ccc2O1` reads “inactive”; that for `C[C@H]1CN([C@@H](C)CO)C(=O)Cc2cc(NC(=O)CCN3CCOCC3)ccc2O[C@@H]1CN(C)S(=O)(=O)c1cccs1`, “inactive”.
As for `C[C@@H]1CCCCO[C@@H](CN(C)Cc2ccc(Cl)c(Cl)c2)[C@H](C)CN([C@@H](C)CO)C(=O)c2cc(NS(=O)(=O)c3ccc(F)cc3)ccc2O1`, the cytotoxicity call was “active”.
To `C[C@H]1CN([C@@H](C)CO)C(=O)c2cc(NC(=O)C3CC3)ccc2O[C@H]1CN(C)S(=O)(=O)c1cn(C)cn1` belongs “inactive”.
In the case of `C[C@@H]1CN([C@@H](C)CO)C(=O)c2cc(NC(=O)CCCN(C)C)ccc2O[C@H]1CN(C)S(=O)(=O)c1cccs1`, the cytotoxicity call was “inactive”.
The result for `C[C@H](CO)N1C[C@H](C)[C@@H](CN(C)S(=O)(=O)c2ccc(Cl)cc2)Oc2ccc(NC(=O)C3CC3)cc2CC1=O` reads “inactive”; that for `C[N+](C)(CCOc1ccccc1)Cc1ccccc1.O=C([O-])c1cc2ccccc2cc1O`, “inactive”; that for `C[C@H]1CCCCO[C@H](CN(C)S(=O)(=O)c2ccc(Cl)cc2)[C@@H](C)CN([C@@H](C)CO)C(=O)c2cc(NC(=O)NC3CCCCC3)ccc2O1`, “inactive”.
The result for `C[C@@H]1CCCCO[C@@H](CN(C)CC2CCCCC2)[C@H](C)CN([C@H](C)CO)C(=O)c2cc(NC(=O)Nc3ccc(F)cc3)ccc2O1` reads “active”; that for `C[C@@H]1CN([C@H](C)CO)C(=O)Cc2cc(NC(=O)NC3CCCCC3)ccc2O[C@H]1CN(C)Cc1ccc(Oc2ccccc2)cc1`, “inactive”.
To `C[C@@H]1CCCCO[C@H](CN(C)Cc2ccccc2)[C@@H](C)CN([C@@H](C)CO)C(=O)c2cc(NC(=O)Nc3ccccc3)ccc2O1` belongs “inactive”; to `C#CC1(O)CCC2C3CCC4=CCCCC4C3C(=C)CC21CC` (centres undefined), “inactive”.

(Values after the antibiotic and cytotoxicity screens of Wong et al. (2023).)
